# Data from the supplement of paper PMC10037445.
# ± gives the standard deviation of the averaged measurements. Over roughly 2,900 compounds, “NF-kB SEAP reporter activity, fold change vs agonist alone” has its median near 0.99; the highest 2% begin near 2.6. This is one part of a sample in which the highest values are shown more often than they occur.
# Tests used:
# RAW-Dual [1] = assay: NF-kB SEAP reporter activity, fold change vs agonist alone; cytotoxicity flag (confluency mask): not cytotoxic; higher = enhanced NF-kB activity
# Method in brief: (§1)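 RAW-Dual macrophages were seeded in DMEM at 50,000 cells/well in 384-well plates, given 50 nL of library stock by pin tool, and given a PRR agonist 1 h later. Plates were held at 37 °C, 5% CO2 for 20 hours, after which supernatant was read for IRF by QuantiLuc luminescence and for NF-κB by QuantiBlue absorbance at 620 nm. Reporter activity is expressed as fold change over wells that received agonist alone. A well was called cytotoxic when IncuCyte confluency fell below 70% of agonist controls in both mask sets.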
# RAW-Dual [2] = assay: NF-kB SEAP reporter activity, fold change vs agonist alone; higher = enhanced NF-kB activity; conditions: library stock concentration (final ~1000-fold dilution): 10 mM, cytotoxicity flag (confluency mask): not cytotoxic
# Method in brief: as §1
# [3] = agonist: ODN 1826 (TLR9) 0.5 ug/mL
# [4] = agonist: Pam2CSK4 (TLR2/6) 0.1 ug/mL
# [5] = agonist: Pam3CSK4 (TLR2/1) 0.1 ug/mL
smiles,measurement,setting,value
Cn1nc(C(C)(C)C)cc1C(=O)NC(Cc1cccc(Cl)c1)C(=O)NCC#N (stereo unspecified) (library stock concentration (final ~1000-fold dilution): 10 mM),NF-kB SEAP reporter activity,RAW-Dual [1]; agonist: LPS (TLR4) 0.1 ug/mL,1.13
same,NF-kB SEAP reporter activity,RAW-Dual [1]; [3],1.14
same,NF-kB SEAP reporter activity,RAW-Dual [1]; [4],0.947
same,NF-kB SEAP reporter activity,RAW-Dual [1]; [5],0.992
CC(C)(C)c1cc(C(=O)/C(C#N)=N/Nc2cccc(Cl)c2)no1,NF-kB SEAP reporter activity,RAW-Dual [2]; agonist: Imiquimod (TLR7) […],1.11
same,NF-kB SEAP reporter activity,RAW-Dual [2]; agonist: MPLA (TLR4) […],1.91
CC(C)(C)c1cc(C(=O)/C(C#N)=N/Nc2cccc(Cl)c2)no1 (library stock concentration (final ~1000-fold dilution): 10 mM),NF-kB SEAP reporter activity,RAW-Dual [1]; agonist: LPS (TLR4) 0.1 ug/mL,4.18
same,NF-kB SEAP reporter activity,RAW-Dual [1]; [3],1.16
same,NF-kB SEAP reporter activity,RAW-Dual [1]; [4],0.423
same,NF-kB SEAP reporter activity,RAW-Dual [1]; [5],0.673
C=C1CCC2C(C)(CO)C(O)CCC2(C)C1C/C=C1/C(=O)OCC1O (stereo unspecified) (library stock concentration (final ~1000-fold dilution): 10 mM),NF-kB SEAP reporter activity,RAW-Dual [1]; agonist: LPS (TLR4) 0.1 ug/mL,0.565 ± 0.2
same,NF-kB SEAP reporter activity,RAW-Dual [1]; [3],0.418 ± 0.039
same,NF-kB SEAP reporter activity,RAW-Dual [1]; [4],0.96 ± 0.18
same,NF-kB SEAP reporter activity,RAW-Dual [1]; [5],0.65 ± 0.11
C=C1CCC2C(C)(CO)C(O)CCC2(C)C1C/C=C1/C(=O)OCC1O (stereo unspecified),NF-kB SEAP reporter activity,RAW-Dual [2]; agonist: Imiquimod (TLR7) […],0.933 ± 0.078
same,NF-kB SEAP reporter activity,RAW-Dual [2]; agonist: MPLA (TLR4) […],0.792 ± 0.1
Cc1ccc(NC(=O)c2ccnc(C(F)(F)F)c2)cc1-c1cc(OCCO)nc(N2CCOCC2)c1 (library stock concentration (final ~1000-fold dilution): 10 mM),NF-kB SEAP reporter activity,RAW-Dual [1]; agonist: LPS (TLR4) 0.1 ug/mL,1.01
same,NF-kB SEAP reporter activity,RAW-Dual [1]; [3],0.551
same,NF-kB SEAP reporter activity,RAW-Dual [1]; [4],0.265
same,NF-kB SEAP reporter activity,RAW-Dual [1]; [5],0.438
Cc1ccc(NC(=O)c2ccnc(C(F)(F)F)c2)cc1-c1cc(OCCO)nc(N2CCOCC2)c1,NF-kB SEAP reporter activity,RAW-Dual [2]; agonist: Imiquimod (TLR7) […],1.03
same,NF-kB SEAP reporter activity,RAW-Dual [2]; agonist: MPLA (TLR4) […],0.836
CC(C)n1cnc2c(NCCc3ccc(O)cc3)nc(-c3csc4ccccc34)nc21,NF-kB SEAP reporter activity,RAW-Dual [2]; agonist: Imiquimod (TLR7) […],2.38
same,NF-kB SEAP reporter activity,RAW-Dual [2]; agonist: MPLA (TLR4) […],2.64
CC(C)n1cnc2c(NCCc3ccc(O)cc3)nc(-c3csc4ccccc34)nc21 (library stock concentration (final ~1000-fold dilution): 10 mM),NF-kB SEAP reporter activity,RAW-Dual [1]; agonist: LPS (TLR4) 0.1 ug/mL,3.02
same,NF-kB SEAP reporter activity,RAW-Dual [1]; [3],1.56
same,NF-kB SEAP reporter activity,RAW-Dual [1]; [4],0.535
same,NF-kB SEAP reporter activity,RAW-Dual [1]; [5],0.662
Nc1nc(NCCc2ccc(O)cc2)nc2nc(-c3ccco3)nn12,NF-kB SEAP reporter activity,RAW-Dual [2]; agonist: Imiquimod (TLR7) […],1.7
same,NF-kB SEAP reporter activity,RAW-Dual [2]; agonist: MPLA (TLR4) […],1.36
CC(C)C(CO)Nc1nc(Nc2cccc(Cl)c2)c2ncn(C(C)C)c2n1 (stereo unspecified) (library stock concentration (final ~1000-fold dilution): 10 mM),NF-kB SEAP reporter activity,RAW-Dual [1]; agonist: LPS (TLR4) 0.1 ug/mL,0.715
same,NF-kB SEAP reporter activity,RAW-Dual [1]; [3],1.05
same,NF-kB SEAP reporter activity,RAW-Dual [1]; [4],1.22
same,NF-kB SEAP reporter activity,RAW-Dual [1]; [5],0.679
Nc1nc(NCCc2ccc(O)cc2)nc2nc(-c3ccco3)nn12 (library stock concentration (final ~1000-fold dilution): 10 mM),NF-kB SEAP reporter activity,RAW-Dual [1]; agonist: LPS (TLR4) 0.1 ug/mL,1.81
same,NF-kB SEAP reporter activity,RAW-Dual [1]; [3],1.56
same,NF-kB SEAP reporter activity,RAW-Dual [1]; [4],1.16
same,NF-kB SEAP reporter activity,RAW-Dual [1]; [5],1.41
CC(C)C(CO)Nc1nc(Nc2cccc(Cl)c2)c2ncn(C(C)C)c2n1 (stereo unspecified),NF-kB SEAP reporter activity,RAW-Dual [2]; agonist: Imiquimod (TLR7) […],1.19
same,NF-kB SEAP reporter activity,RAW-Dual [2]; agonist: MPLA (TLR4) […],1.14
C=C1CCC2C(C)(COC(=O)CCC(=O)O)C(OC(=O)CCC(=O)O)CCC2(C)C1C=CC1=CCOC1=O (stereo unspecified),NF-kB SEAP reporter activity,RAW-Dual [2]; agonist: Imiquimod (TLR7) […],0.865
same,NF-kB SEAP reporter activity,RAW-Dual [2]; agonist: MPLA (TLR4) […],1.03
C=C1CCC2C(C)(COC(=O)CCC(=O)O)C(OC(=O)CCC(=O)O)CCC2(C)C1C=CC1=CCOC1=O (stereo unspecified) (library stock concentration (final ~1000-fold dilution): 10 mM),NF-kB SEAP reporter activity,RAW-Dual [1]; agonist: LPS (TLR4) 0.1 ug/mL,1.34
same,NF-kB SEAP reporter activity,RAW-Dual [1]; [3],0.979
same,NF-kB SEAP reporter activity,RAW-Dual [1]; [4],1.26
same,NF-kB SEAP reporter activity,RAW-Dual [1]; [5],1.02
CN1CCN(CCCNc2ncc(Cl)c(-c3cc4c(C(=O)NC5CC5)cccc4s3)n2)CC1.Cl.Cl.Cl (library stock concentration (final ~1000-fold dilution): 10 mM),NF-kB SEAP reporter activity,RAW-Dual [1]; agonist: LPS (TLR4) 0.1 ug/mL,0.313 ± 0.14
same,NF-kB SEAP reporter activity,RAW-Dual [1]; [3],0.174 ± 0.0094
same,NF-kB SEAP reporter activity,RAW-Dual [1]; [4],0.0865 ± 0.0023
same,NF-kB SEAP reporter activity,RAW-Dual [1]; [5],0.134 ± 0.0077
CN1CCN(CCCNc2ncc(Cl)c(-c3cc4c(C(=O)NC5CC5)cccc4s3)n2)CC1.Cl.Cl.Cl,NF-kB SEAP reporter activity,RAW-Dual [2]; agonist: Imiquimod (TLR7) […],0.215 ± 0.045
same,NF-kB SEAP reporter activity,RAW-Dual [2]; agonist: MPLA (TLR4) […],0.2944 ± 0.00089
CCO.N#CC(=C(\N)Sc1ccccc1N)/C(C#N)=C(/N)Sc1ccccc1N,NF-kB SEAP reporter activity,RAW-Dual [2]; agonist: Imiquimod (TLR7) […],0.206
same,NF-kB SEAP reporter activity,RAW-Dual [2]; agonist: MPLA (TLR4) […],0.236
CCO.N#CC(=C(\N)Sc1ccccc1N)/C(C#N)=C(/N)Sc1ccccc1N (library stock concentration (final ~1000-fold dilution): 10 mM),NF-kB SEAP reporter activity,RAW-Dual [1]; agonist: LPS (TLR4) 0.1 ug/mL,0.241
same,NF-kB SEAP reporter activity,RAW-Dual [1]; [3],0.368
same,NF-kB SEAP reporter activity,RAW-Dual [1]; [4],0.0792
same,NF-kB SEAP reporter activity,RAW-Dual [1]; [5],0.146
CCOC(=O)c1ccc(NC2CCCCC2)c(N)c1 (library stock concentration (final ~1000-fold dilution): 10 mM),NF-kB SEAP reporter activity,RAW-Dual [1]; agonist: LPS (TLR4) 0.1 ug/mL,2.07
same,NF-kB SEAP reporter activity,RAW-Dual [1]; [3],1.28
same,NF-kB SEAP reporter activity,RAW-Dual [1]; [4],0.963
same,NF-kB SEAP reporter activity,RAW-Dual [1]; [5],1.09
CCn1cc(C(=O)O)c(=O)c2c(N)c(F)c(NC3CCCCC3)cc21 (library stock concentration (final ~1000-fold dilution): 10 mM),NF-kB SEAP reporter activity,RAW-Dual [1]; agonist: LPS (TLR4) 0.1 ug/mL,4.89
same,NF-kB SEAP reporter activity,RAW-Dual [1]; [3],2.9
same,NF-kB SEAP reporter activity,RAW-Dual [1]; [4],1.85
same,NF-kB SEAP reporter activity,RAW-Dual [1]; [5],3.32
CCn1cc(C(=O)O)c(=O)c2cc(F)c(N3CCN(C)CC3)cc21.CS(=O)(=O)O,NF-kB SEAP reporter activity,RAW-Dual [2]; agonist: Imiquimod (TLR7) […],0.916
same,NF-kB SEAP reporter activity,RAW-Dual [2]; agonist: MPLA (TLR4) […],0.878
CCn1cc(C(=O)O)c(=O)c2c(N)c(F)c(NC3CCCCC3)cc21,NF-kB SEAP reporter activity,RAW-Dual [2]; agonist: Imiquimod (TLR7) […],1.75
same,NF-kB SEAP reporter activity,RAW-Dual [2]; agonist: MPLA (TLR4) […],1.95
CCn1cc(C(=O)O)c(=O)c2cc(F)c(N3CCN(C)CC3)cc21.CS(=O)(=O)O (library stock concentration (final ~1000-fold dilution): 10 mM),NF-kB SEAP reporter activity,RAW-Dual [1]; agonist: LPS (TLR4) 0.1 ug/mL,0.962
same,NF-kB SEAP reporter activity,RAW-Dual [1]; [3],1.03
same,NF-kB SEAP reporter activity,RAW-Dual [1]; [4],1.11
same,NF-kB SEAP reporter activity,RAW-Dual [1]; [5],1.12
CCOC(=O)c1ccc(NC2CCCCC2)c(N)c1,NF-kB SEAP reporter activity,RAW-Dual [2]; agonist: Imiquimod (TLR7) […],1.14
same,NF-kB SEAP reporter activity,RAW-Dual [2]; agonist: MPLA (TLR4) […],1.57
